Compound activity as filed in PubChem.
Only some compounds are listed: those with a hit (about 21% of all), similar ones and a draw of the others.
Pf growth 48h: inhibits P. falciparum growth in the first generation, 48 h; P. falciparum luciferase growth in erythrocytes, 48 h; Potency, µM (doses to about 28.7 µM), usual class: inhibitors; 310,000 tested, 5.9% active; active = well fitted inhibition curve with a large enough effect; inconclusive = small, poorly fitted or top-dose-only effect, or another doubt; inactive = no such curve, though single readings can be large or run the other way
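Here the parasites carry a stable luciferase gene and grow inside erythrocytes in Albumax-based RPMI medium with compound for one erythrocytic cycle. Activity is scored as loss of luminescent signal.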
SARS PLP yeast: SARS-CoV PLP inhibition in yeast. S. cerevisiae expressing SARS-CoV PLpro, growth rescue. Potency, µM (titrated, usually from 32.9 µM), hits mostly activators. 330,000 tested, 0.19% active; also: nearly all actives have a fitted effect of over 55% in size
NS1 inh: inhibitors of influenza NS1 protein function; Potency, µM (series often up to 46.1 µM); 270,000 tested, 0.4% active; AID 2326; also: actives are rising curves; nearly all actives have a fitted effect of over 50% in size
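OD600 was taken as the measure of yeast growth restored by compound in an NS1-expressing S. cerevisiae strain. Cells had been washed out of glucose medium and diluted 1:100 into galactose -URA medium, pH 6.0.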
Cycloheximide cs: counter-screen for Shiga toxin inhibitors: cycloheximide protein synthesis inhibition; cell reporter, cycloheximide protein synthesis inhibition counterscreen; max response, %; 300,000 tested, 12% active; in the data active = max response mostly above about 13%, no sharp cut-off; inactive = mostly below about 14%; also: read at 38.3 µM for the half of the compounds with a filed dose
Shiga inhibitor: blocks Shiga toxin action in Vero cells; Vero cells, Shiga toxin protein synthesis inhibition reporter; inhibition, % at 38.7 µM; 290,000 tested, 9.2% active; in the data active = inhibition mostly above about 28%, no sharp cut-off; inactive = mostly below about 43%
Pf growth 96h: inhibits malaria parasite growth, 96 h; 320,000 tested, 6.9% active; AID 504834; Potency, µM (titrated, usually from 28.7 µM), hits mostly inhibitors; P. falciparum luciferase reporter growth, 96 h; active = well fitted inhibition curve with a large enough effect; inconclusive = small, poorly fitted or top-dose-only effect, or another doubt; inactive = no such curve, though single readings can be large or run the other way
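Cell-based qHTS: luciferase-tagged P. falciparum in erythrocytes (2% hematocrit, 0.05% parasitemia final) incubated with compounds for 96 hours, 37 C, 5% CO2; luciferase detection reagent then added and luminescence measured.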
Flu NS1 inh: influenza NS1 function inhibition validation | shares compounds with NS1 inh | influenza NS1 function cell assay, 15-point titration | activity change, negative = inhibition, % at 32.9 µM | 1,400 tested, under 10 active | AID 492980
Flu PR8 replic: influenza NS1 inhibitors: inhibition of influenza A/PR/8/34 replication; shares compounds with NS1 inh; MDCK infected influenza A/PR/8/34, virus titer TCID50; hits give low values; virus titer (log TCID50), log10 TCID50 at 5 µM; 95 tested, 30% active; AID 504647; call rule not given here
Numbers stand for hits; n = inactive; u = inconclusive; x = not tested or not shown; [ ] = dose if it differs, or a comment. Unless noted, calls follow the shape of the full dose curve.

SMILES	Pf growth 48h	SARS PLP yeast	NS1 inh	Cycloheximide cs	Shiga inhibitor	Pf growth 96h	Flu NS1 inh	others
Cc1ccc(C(=O)NC(NC(=O)c2ccc(C)cc2)c2cccc([N+](=O)[O-])c2)cc1	u	n	n	n	n	u	x
CCC(C)n1c(SCC(=O)NC(=O)c2cccn2C)nc2ccccc2c1=O (stereo not drawn)	u	n	x	n	n	u	x
CN(c1ccccc1)S(=O)(=O)c1ccc(Cl)c(C(=O)Nc2nc3ccccc3[nH]2)c1	u	n	10µM	n	n	6.6µM	n
Cc1nc(SCC(=O)NCc2ccco2)c2c3c(sc2n1)CCCC3	x	n	4.5µM	24	43	u	u
c1ccc(CC2CCN(Cc3ccccn3)CC2)cc1	u	n	n	n	n	n	x
CCC(=O)N(C(=O)CC)N1CCN(c2ccncc2S(=O)(=O)N2CCCCC2)CC1	u	n	n	n	n	u	x
CCN(CC)CC(O)CN1c2ccccc2Sc2ccccc21 (stereo not drawn)	n	n	n	n	n	u	x
COC(=O)C1=C(C)N(Cc2ccc(C)cc2)C(=O)/C1=C\c1ccc(O)c(OC)c1	n	n	10µM	n	n	n	u
C/C(=N\O)c1cc(Cl)ccc1O	n	n	n	n	n	n	x
O=C(CCc1nnc(Cc2ccc3c(c2)OCO3)o1)N(CC1CCC1)CC1CCCO1 (stereo not drawn)	n	n	n	n	n	n	x
O=C1c2oc3ccc(Cl)cc3c(=O)c2C(c2cccnc2)N1Cc1ccco1 (stereo not drawn)	n	n	n	n	n	n	x
COCCNC(=O)c1cc(S(=O)(=O)N2CCCCC2)ccc1N1CCOCC1	n	n	x	x	x	n	x
O=C(CN1CC[n+]2c(-c3cccs3)csc21)c1ccc(Br)cc1	13µM	n	4.5µM	n	n	n	n
Cn1cnnc1SCC(C)(C)NS(=O)(=O)c1ccc(Cl)cc1	n	n	u	n	n	u	n
CCCC(=O)Nc1cccc2c1CCCC2	n	n	5.6µM	n	n	u	n
Cc1ccc(C)c2[nH]c(=O)c(C(c3nnnn3Cc3ccccc3)N3CCc4ccccc4C3)cc12 (stereo not drawn)	10µM	n	10µM	n	n	x	n
O=C(NNC(=O)C1CCN(S(=O)(=O)c2cccc(C(F)(F)F)c2)CC1)C1CC1	n	n	n	n	n	n	x
O=C1CC(C(=O)N2CCOCC2)C2(CCCC2)O1 (stereo not drawn)	n	n	n	n	n	n	x
Nc1cc(=O)[nH]c(SCC(=O)Nc2ccc(Cl)c(Cl)c2)n1	n	n	2.5µM	n	n	x	n
O=C(Cn1nc2sc3ccccc3n2c(=O)c1=O)c1ccc(Cl)cc1	n	n	n	n	n	n	x
COc1cccc(/C=C2/SC(=O)N(C)C2=O)c1OCc1ccc(C(=O)O)cc1	n	n	n	n	n	n	x
CC(=S)c1c(C)cc2cc(C)ccn12	n	n	n	n	n	n	x
CC1(C)CC(=O)C=C(NCC2CCCO2)C1 (stereo not drawn)	n	u	n	n	n	n	x
COC(=O)c1ccc(N2CCOCC2)c(F)c1	x	n	n	n	n	n	x
Cc1cc(OCC(=O)NC(Cc2ccc(Cl)cc2)C(=O)O)c2c(C)c(C)c(=O)oc2c1 (stereo not drawn)	n	n	7.9µM	n	n	n	u	Flu PR8 replic=n
SMILES	Pf growth 48h	SARS PLP yeast	NS1 inh	Cycloheximide cs	Shiga inhibitor	Pf growth 96h	Flu NS1 inh	others
COC(=O)C1CC(O)CN1C(=O)NC1CCCCC1 (stereo not drawn)	n	n	n	n	n	n	x
Cc1cc(OCC(=O)NC(Cc2ccc(Cl)cc2)C(=O)O)c2c3c(c(=O)oc2c1)CCCC3 (stereo not drawn)	u	n	3.2µM	n	n	u	n
CCC1SC(CC)C(=O)N(CC(=O)Nc2ccc3c(c2)OCO3)C1=O (stereo not drawn)	n	n	n	n	n	n	x
COc1ccc(C2CCCN2C(=S)Nc2ccc(C)cc2C)cc1OC (stereo not drawn)	n	n	x	n	n	n	x
CC(OC(=O)CCCCCN=C1NS(=O)(=O)c2ccccc21)C(=O)Nc1cc(Cl)cc(Cl)c1 (stereo not drawn)	n	n	13µM	n	n	n	n
CC1CCN(C(=O)Cn2c(=O)oc3ccccc32)CC1	n	n	3.5µM	n	n	n	n
C#Cc1ccc(C(=O)Nc2cc(C(N)=O)ccc2N2CCOCC2)cc1	u	n	n	n	n	x	x
COc1ccc(CNC(=O)C2CCN(S(=O)(=O)N3CCCC3)CC2)c(OC)c1	n	n	u	n	n	n	n
O=C(O)CSc1cnc2ccccc2n1	x	n	16µM	n	n	n	n
CC(=O)N(C)c1ccc(C(O)(C(F)(F)F)C(F)(F)F)cc1	n	n	x	n	n	n	x
O=C1CCN(Cc2ccc(Br)cc2)CCN1[C@H](CO)Cc1ccccc1	n	n	n	n	n	n	x
CCCCCCN(C(=O)CCCCCN1C(=O)NC(c2ccc(-c3ccccc3)cc2)C(C(=O)OCc2ccccc2)=C1C)C(C(=O)NCCCC)c1ccc(OCC(=O)OC)c(C(=O)OC)c1 (stereo not drawn)	2.3µM	n	11µM	n	n	2.6µM	n
CN(C)S(=O)(=O)c1cc(NC(=O)CSc2ncc(C(F)(F)F)cc2Cl)ccc1Cl	n	n	13µM	n	n	u	n
CCOc1ccccc1/C=N/Nc1cc(C)nc2ccc(C)cc12	n	n	n	n	x	u	x
CC(C)(C)NC(=O)C(c1ccsc1)N(CCc1ccccc1)C(=O)Cn1nnc2ccccc21 (stereo not drawn)	u	n	u	n	n	u	n
O=C(CCNC(=O)c1ccc(Cl)cc1)Nc1ccccc1N1CCCC1	u	n	x	x	x	u	x
CC(Sc1nc(N)cc(=O)[nH]1)C(=O)Nc1cccc(Cl)c1 (stereo not drawn)	n	n	10µM	n	n	n	n
CC1=C(C(=O)OC(C)C)C(c2cccc([N+](=O)[O-])c2)n2c(cc(=O)[nH]c2=S)N1 (stereo not drawn)	n	n	11µM	n	n	n	n
O=C(N(c1ccccn1)c1ccccn1)C12CC3CC(CC(Cl)(C3)C1)C2	u	u	n	n	n	n	x
CCc1ccc(OCC(=O)Nc2cccc3c2CCCC3)cc1	n	n	n	n	n	n	x
Cn1cc(C(=O)N2CCN(C(=O)c3ccco3)CC2)c2c3ccccc3n(C)c2c1=O	n	n	4µM	n	n	n	n
